High-throughput results: PubChem, National Center for Advancing Translational Sciences (NCATS)
ATXN2 expr inh = reduces ATXN2 reporter expression in HEK-293 cells; Potency, µM (highest dose often 57 µM), inactives show top-dose activity change, negative = inhibition, most hits filed as inhibitors; HEK-293 ATXN2-luciferase reporter, luminescence, 24 h; 360,000 compounds, 0.72% hits; AID 1745845; note: % is set by controls: 0 for no effect and ±100 for the full control effect; nearly all actives have a fitted effect of over 55% in size
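ATXN2-luciferase reporter cells (luciferase flanked by upstream and downstream ATXN2 gene portions) were treated 24 h at 37 °C with compounds at up to 57 uM. SteadyGlo luminescence gave expression; GF-AFC fluorescence gave viability.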
HepG2 viability = counter-screen for TGF-b inhibitors: cytotoxicity in HepG2 cells. HepG2 CAGA-GFP viability, ATP luminescence, 18 h. Potency, µM (doses to about 46.1 µM), inactives show at the highest dose activity change, negative = cytotoxicity, actives largely listed as cytotoxic. 410,000 compounds, 0.76% hits
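HepG2 CAGA-GFP cells (1000/well, DMEM with 1% FBS) received compound, then TGF-beta at 500 pg/mL final, and were incubated 18 hours at 37 degrees C. Viability was read by CellTiter-Glo luminescence. Media-only wells were set as complete cell-killing and DMSO as no toxicity.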
TDP1 cell noCPT = qHTS for Inhibitors of human tyrosyl-DNA phosphodiesterase 1 (TDP1): qHTS in cells in absence of CPT | DT40 Tdp1-/- hTDP1 cells, no CPT, ATP luminescence, 48 h | 420,000 compounds, 15% hits | Potency, µM (titrated, usually from 46.2 µM), for the others: at the highest dose activity change, negative = growth inhibition, most hits filed as inhibitors; note: % is set by controls: 0 for no effect and ±100 for the full control effect; nearly all actives have a fitted effect of over 55% in size
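Seeded 400 DT40-hTDP1 cells/well (vehicle DMSO, no 20 nM CPT); pinned compounds; ≥48 hr at 37 °C; CellTiter-Glo luminescence as viability measure.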
TDP1 cell CPT = growth inhibition of DT40 Tdp1-/-;hTDP1 cells with camptothecin (screen for TDP1 inhibitors). chicken DT40 Tdp1-/-;hTDP1 cells + 20 nM CPT, ATP luminescence, 48 h. Potency, µM (titrated, usually from 46.2 µM), without a hit: top-dose activity change, negative = growth inhibition, actives largely listed as inhibitors. 420,000 compounds, 12% hits. AID 686979; note: % is set by controls: 0 for no effect and ±100 for the full control effect; nearly all actives have a fitted effect of over 55% in size
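Chicken DT40 Tdp1-/- cells stably complemented with human TDP1 were seeded at 400 cells/well in medium containing 20 nM camptothecin, exposed to pin-transferred compounds, and grown at 37 °C for at least 48 hr. Viability was read as ATP luminescence.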
ATXN viability = cell viability loss in ATXN counter-screen; S2 cells (HEK-293 line with an ATXN2-luciferase reporter) viability, CellTiter-Fluor protease fluorescence, 24 h; 400,000 compounds, 0.49% hits; Potency, µM (series often up to 56.7 µM), usual class: cytotoxic; note: nearly all actives have a fitted effect of over 40% in size
TGFb inhibitor = blocks TGF-b signaling; HepG2 CAGA-GFP TGF-b/SMAD3 reporter, GFP fluorescence, 18 h; TGF-beta stimulated, 500 pg/mL final; Potency, µM (series often up to 46.1 µM), inactives show top-dose activity, negative = inhibition, usual class: inhibitors; 410,000 compounds, 1.2% hits; note: % is set by controls: 0 for no effect and ±100 for the full control effect; nearly all actives have a fitted effect of over 65% in size
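HEPG2 CAGA-GFP cells (1000/well, DMEM with 1% FBS) were pre-incubated 2 h at 37 degrees C, given compound by pin tool, then stimulated with TGF-beta at 500 pg/mL final for 18 h before per-cell GFP fluorescence imaging.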
Starred values were filed as active, the others as inactive; i = inactive; ? = inconclusive; . = no result shown; [ ] = remark or other dose. Rows were chosen to be rich in hits. Some 17% of all compounds tested hit in one or more screens of this group. Calls come from the whole dose curve; as a rule, active = well fitted curve in the direction sought with a large enough effect; inconclusive = small, poorly fitted or top-dose-only effect, or another doubt; inactive = no such curve, though single readings can be large; an effect the other way counts as inactive or inconclusive. Potency is the fitted concentration of half-maximal effect.

SMILES | ATXN2 expr inh | HepG2 viability | TDP1 cell noCPT | TDP1 cell CPT | ATXN viability | TGFb inhibitor
CC(CN1CCOCC1)OC(=O)c1cccc(Cl)c1 (centres undefined) | . | 0% | 12% | 1% | i | 23%
CCCC(NC(=O)C(C)NC(=O)CO/N=C1\C=C2CCC3C4CCC(C(C)=O)[C@@]4(C)CCC3[C@@]2(C)CC1)C(=O)O (some centres undefined) | 0% | -3% | 1% | 3% | i | -1%
CCc1nc(SCC(=O)Nc2nnc(CC(C)C)s2)n[nH]1 | -3% | -15% | 1% | 9% | i | -3%
COCCN1C=C(C(=O)OC)C(c2ccc3c(c2)OCO3)C(C(=O)OC)=C1 | 3% | 0% | -5% | -7% | i | -4%
Cc1ccc(Cl)cc1N1CCN(C(=O)Cn2ncn3cccc3c2=O)CC1 | ? | -1% | ? | 21µM* | i | 10%
CCOC(=O)N1CCc2c(sc3c2c(=O)n(CCc2ccccc2)c(=O)n3CC(=O)Nc2ccc(C)cc2)C1 | . | 2% | 7.3µM* | 9.2µM* | . | 3%
CC(C)(C)c1ccc(C2Sc3ccccc3NC3=C2C(=O)c2ccccc23)cc1 (centres undefined) | ? | -31% | ? | 16µM* | . | ?
COC(=O)Cc1c(C)nc2nc(NCc3ccc(Cl)cc3)[nH]n2c1=O | 1% | -25% | -18% | -17% | i | ?
COc1ccc(O)c(CN2CC3CCC(CC3)C2)c1 | 5% | -20% | ? | 23µM* | i | -6%
CC(C)CN(CC(C)C)c1ccc(/C=C/c2nc3ccccc3s2)cc1 | . | -19% | 3.5µM* | 5µM* | . | -22%
CCOCCCN(Cc1cc2cc(C)cc(C)c2[nH]c1=O)C(=O)N(CC)CC | 1% | -15% | 16µM* | 15µM* | ? | -11%
COc1ccc(CCNc2c(C)c(C)nc3ncnn23)cc1 | -32% | -33% | 2.6µM* | 2.3µM* | i | -49%
NNC(=O)c1nc(-c2ccccc2)n2c1CCCCC2 | 12% | -5% | -5% | -2% | i | -7%
Cc1ccccc1-n1cc(-c2ccccc2)nc1SCC(=O)Nc1ccc(F)cc1 | -23% | -3% | ? | ? | i | ?
O=Cc1ccnc2ccccc12 | . | 21% | -92% | 2.8µM* | . | 6%
CC1CCCC2(C1)NC(=S)c1c(sc3c1CCCC3)N2 (centres undefined) | 66% | 0% | 3.7µM* | ? | i | -4%
CC(C)N(Cc1ccccc1)S(=O)(=O)c1ccc2c(c1)NC(=O)CO2 | -3% | 0% | 5% | -30% | i | 11%
COCCCn1c(=O)c2sccc2n2c(CCCC(=O)Nc3cc(C)cc(C)c3)nnc12 | . | 6% | ? | ? | . | ?
CCN1CCN(c2ccc(S(=O)(=O)N3CCCC3)cn2)CC1 | 12% | -5% | -2% | 0% | i | 6%
Cc1c(N(C(=O)Cc2cccs2)C2(C(=O)NC3CCCC3)CCCCC2)c(=O)n(-c2ccccc2)n1C | -18% | 7% | -6% | 2% | . | 8%
CCC(=O)NC1Cc2ccccc2C(c2ccccc2)C1 (centres undefined) | . | . | ? | -29% | . | .
Cc1ccc(S(=O)(=O)N2CCC3(CC2)OCCN3S(=O)(=O)c2c(C)cc(C)cc2C)cc1 | -9% | -18% | 16µM* | 26µM* | i | 8%
COc1cc(/C=C/c2nc3ccccc3nc2/C=C/c2cc(OC)c(OC)c(OC)c2)cc(OC)c1OC | . | -9% | 4.5µM* | 1.3µM* | . | 3%
Cc1ccc(S(=O)(=O)N(CC(=O)NCc2ccc(F)cc2)C(=O)N2CCN(C)CC2)cc1 | -5% | 2% | 7% | 4% | i | 15%
Cc1nc2nncn2c(Nc2ccccc2)c1C | -16% | -9% | 18µM* | 21µM* | i | ?
SMILES | ATXN2 expr inh | HepG2 viability | TDP1 cell noCPT | TDP1 cell CPT | ATXN viability | TGFb inhibitor
O=C(OCC(=O)N1CCc2ccccc21)c1ccncc1 | 1% | 8% | 2% | -12% | i | 23%
COCCNC(=O)CSc1ccccc1C(=O)O | -12% | -27% | 3% | 26% | i | -3%
Cc1sc2nc(CSc3nnnn3-c3ccc(Cl)cc3)[nH]c(=O)c2c1C | -20% | -18% | 16µM* | ? | i | 26%
COc1cc(OC)c(N(C)C(=O)c2cn(C3CCCC3)c(=O)c3c2c2ccccc2n3C)cc1Cl | . | -32% | 8.2µM* | 10µM* | . | ?
COc1cccc(CN(CC(=O)NCc2ccco2)C(=O)CNS(=O)(=O)c2ccccc2)c1 | -7% | -36% | 3% | -3% | i | ?
COC(=O)c1nn(Cc2ccccc2)c(=O)c2ccccc12 | 2% | -5% | -22% | ? | i | -7%
CN(C)CC(CCCCC(CN(C)C)C(=O)c1ccccc1)C(=O)c1ccccc1 (centres undefined) | 11% | -108% | 5.8µM* | 5.8µM* | i | ?
COC(=O)C1CCN(C(=O)COC(=O)c2ccc(N3CCCC3=O)cc2)CC1 | . | -1% | 0% | 4% | . | -21%
COC(=O)[C@]12CCCCC=C1N(Cc1ccc3c(c1)OCO3)C(=O)[C@H](CC(=O)NCC13CC4CC(CC(C4)C1)C3)C2 | . | . | 18µM* | ? | . | .
c1ccc(-c2cc(-c3ccccc3)n3ncnc3n2)cc1 | -2% | -30% | 29µM* | ? | i | -2%
COc1cccc(CCNC(=O)c2ccc(Cn3c(SCc4ccccc4)nc4cccnc43)cc2)c1 | . | -37% | 21µM* | ? | . | ?
CN1CC(=O)N2C(c3ccc(Cl)cc3)c3[nH]c4ccccc4c3C[C@H]2C1=O (some centres undefined) | . | -20% | ? | 15µM* | ? | -16%
CCC1CCCCN1C(=O)CSc1nc2ccsc2c(=O)n1Cc1ccccc1 (centres undefined) | ? | -47% | 9.2µM* | 21µM* | ? | -1%
Cc1ccc(NC(=O)Cc2ccc3c(c2)CCCC3)cc1C | 19% | -16% | -20% | -30% | i | -22%
